Assay results published in paper PMC4336329 (PLoS ONE, 2015).
Out of some 310,000 compounds screened, about 14,000 (4.5%) showed an effect of 50% or more. The effect is printed as a negative number. This excerpt belongs to a sample that is enriched for strong results.

target: human ether-à-go-go-related gene (hERG) potassium channel (human, UniProt Q12809); experiment: primary screen, population patch clamp on CHO cells stably expressing hERG; higher = less effect of the substance
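Further: peak tail current of the secondary pulse compared with the same well before compound.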

human ether-à-go-go-related gene (hERG) potassium channel, sequence (Q12809 whole entry, looked up): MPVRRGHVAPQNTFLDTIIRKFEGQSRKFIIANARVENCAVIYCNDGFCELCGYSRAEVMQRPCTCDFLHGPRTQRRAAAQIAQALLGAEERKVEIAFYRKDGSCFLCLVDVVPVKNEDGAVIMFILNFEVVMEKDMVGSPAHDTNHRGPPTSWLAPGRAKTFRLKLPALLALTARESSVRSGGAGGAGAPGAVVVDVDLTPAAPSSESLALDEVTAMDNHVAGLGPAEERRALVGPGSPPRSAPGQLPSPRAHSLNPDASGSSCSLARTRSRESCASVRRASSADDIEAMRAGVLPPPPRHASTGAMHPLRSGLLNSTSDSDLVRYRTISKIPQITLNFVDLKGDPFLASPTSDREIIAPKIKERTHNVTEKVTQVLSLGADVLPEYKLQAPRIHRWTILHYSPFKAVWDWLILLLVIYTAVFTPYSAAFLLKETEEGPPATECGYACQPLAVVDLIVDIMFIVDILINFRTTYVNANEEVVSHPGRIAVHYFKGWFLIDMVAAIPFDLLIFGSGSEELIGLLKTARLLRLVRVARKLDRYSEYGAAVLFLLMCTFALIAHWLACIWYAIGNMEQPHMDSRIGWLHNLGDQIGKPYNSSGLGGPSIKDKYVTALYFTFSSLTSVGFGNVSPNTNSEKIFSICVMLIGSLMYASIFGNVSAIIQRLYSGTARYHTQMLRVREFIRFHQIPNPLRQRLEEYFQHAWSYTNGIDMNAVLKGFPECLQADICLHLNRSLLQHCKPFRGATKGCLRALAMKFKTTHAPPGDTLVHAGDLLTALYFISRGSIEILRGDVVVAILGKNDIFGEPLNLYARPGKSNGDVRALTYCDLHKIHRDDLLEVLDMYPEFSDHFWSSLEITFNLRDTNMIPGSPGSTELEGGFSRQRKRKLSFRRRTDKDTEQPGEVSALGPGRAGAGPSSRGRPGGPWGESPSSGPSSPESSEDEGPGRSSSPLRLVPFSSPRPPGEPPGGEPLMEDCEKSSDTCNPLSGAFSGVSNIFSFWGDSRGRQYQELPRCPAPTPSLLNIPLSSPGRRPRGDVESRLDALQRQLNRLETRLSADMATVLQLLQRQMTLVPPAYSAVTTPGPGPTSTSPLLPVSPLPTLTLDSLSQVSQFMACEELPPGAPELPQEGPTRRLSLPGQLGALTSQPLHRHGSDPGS

| SMILES | hERG current change (%, negative = inhibition) at 10uM [%] |
| --- | --- |
| O=C(Cc1ccc(F)cc1)N1CCN(c2ccc(F)cc2)CC1 | 0.483 |
| CCCc1nc2c(sc3nc4c(cc32)COC(C)(C)C4)c(=O)n1CCN(CC)CC | -17.8 |
| CCc1ccc(OCC(=O)NC(=S)Nc2ccc(C)cc2C)c(Br)c1 | 7.39 |
| CNC(=O)N(O)C1N(/N=C/c2ccc(SC)cc2)C(=S)SC1(C)C (stereo not shown) | 26.3 |
| Cc1cccc(OCC(=O)N2CCOCC2)c1 | 15.5 |
| COC(=O)CN1C(=O)Nc2ccc(C)cc2C1c1ccccc1 (stereo not shown) | 14.3 |
| CC(C)(C)C1c2[nH]c3ccccc3c2CCN1CCCn1cccn1 (stereo not shown) | -19.5 |
| Cc1ccc2c(c1)C(c1ccccc1)N(C(=O)c1cc3ccccc3oc1=O)CC(=O)N2 (stereo not shown) | -65.1 |
| CCc1ccc(-c2nc(CSCC(=O)N3CCN(c4ncccn4)CC3)c(C)o2)cc1 | -23.6 |
| Cc1ccc(C(c2sc3nc(C)nn3c2O)N2CCN(C(=O)c3ccco3)CC2)cc1 (stereo not shown) | -31.4 |
| Cn1c(=O)c2c(nc(OCc3ccccc3)n2C)n(C)c1=O | 4.72 |
| CO/N=C/c1ccc(N2CCCC2)c([N+](=O)[O-])c1 | -1.34 |
| CC(C(=O)O)N1C(=O)c2cccc3cccc1c23 (stereo not shown) | 1.97 |
| Cc1nnc(SCC(=O)NC(=O)NCc2ccco2)n1Cc1ccccc1 | -6.26 |
| CCOc1ccc2oc(C(=O)OCC(=O)NC3CCCC3)c(C)c2c1 | 11.1 |
| CC(C)(C)CC(=O)Nc1nn[nH]n1 | 24.3 |
| C[C@@H](C(=O)O)[C@H]1C[C@]1(C)[C@H](NC(=O)OCc1ccccc1)c1ccccc1 | 4.41 |
| CC1(C)N([O-])C(c2ccccc2)=C[N+](=O)C1(C)C | 1.38 |
| CCN1CCN(CC(O)COc2ccc(C(C)=O)cc2)CC1.Cl (stereo not shown) | 2.15 |
| CCOC(=O)c1[nH]cnc1C(=O)Nc1cccc(OC)c1 | 2.14 |
| CC(=O)c1cc(CN2CCC(C(=O)Nc3cccc(-c4cscn4)c3)CC2)cs1 | -30.5 |
| CC1Cc2ccccc2N1C(=O)COC(=O)Cc1ccc(F)cc1 (stereo not shown) | -13.9 |
| COCCn1c(C)cc(C(=O)COc2ccc(N(C)S(=O)(=O)c3ccc(C)cc3)cc2)c1C | -19.9 |

| SMILES | hERG current change (%, negative = inhibition) at 10uM [%] |
| --- | --- |
| O=C1OCCC1Sc1nc2ccccc2c(=O)n1Cc1ccccc1 (stereo not shown) | -82.4 |
| O=C(Cn1c(CO)nc2ccccc21)Nc1ccccc1Cl | 25.1 |
| O=C(c1ccc(C(=O)N2CCCc3ccccc32)nc1)N1CCCc2ccccc21 | -9.08 |
| CCn1cc2nc(SCC(=O)Nc3ccc(OC)cc3OC)n(Cc3ccc(OC)cc3)c(=O)c2n1 | 1.42 |
| CCCCN1C=CC(=C2C(=O)c3ccccc3C2=O)C=C1 | -1.69 |
| CCc1ccc(/C=N/NC(=O)C(=O)NCCCN2CCOCC2)cc1 | -23.6 |
| COC(=O)C1=C(c2ccc(OC(F)(F)F)cc2)C[C@@H]2CC[C@H]1N2C(=O)NCCNC(C)=O | 2.65 |
| Cc1ccc2[nH]c(CN3CCC(CO)(CC4CCCCO4)CC3)c(C)c2c1 (stereo not shown) | -43.7 |
| O=C(O)c1ccc2c(=O)n3c(nc2c1)/C(=C/c1ccccc1Br)CC3 | 4.66 |
| CCOc1ccc(Br)cc1CNCCN1CCOCC1 | 1.31 |
| COc1ccc(/C=C/C(=O)N2CCN(C)CC2)cc1OC | 6.7 |
| COc1ccc(CC(=O)NCc2nnc(SCC(=O)Nc3nccs3)n2-c2ccccc2)cc1 | 2.7 |
| CCCn1c(SCC(=O)Nc2c(C)cccc2CC)nnc1C(C)C | 3.71 |
| C#CCOCCOCCOCCNc1nc(N2CCN(C(=O)[C@H](CCCC[NH3+])n3cc(CCCC)nn3)CC2)nc(N2CCN(C(=O)[C@H](CCCC[NH3+])n3cc(CCC(=O)O)nn3)CC2)n1.[Cl-] | 17.4 |
| CCOC(=O)c1c(N)sc(C(O)(C(F)(F)F)C(F)(F)F)c1-c1ccc(Cl)cc1 | -4.79 |
| C=CCN1C(=O)C(Cc2ccc(OC)cc2)S/C1=N\N=C\c1cccs1 (stereo not shown) | 13.1 |
| CCCCCCNC(=O)CCc1nc2cccnc2n1Cc1ccc(OC)cc1 | -63.6 |
| NC(=S)N/N=C/c1ccc([N+](=O)[O-])cc1 | -8.06 |
| C/C(Cn1nnc2ccccc21)=N\OC(=O)c1cc(F)c(F)cc1Cl | -80.5 |
| CCn1c(SCC(=O)NCCc2ccccc2)nnc1-c1cccs1 | -27.6 |
| COc1ccc(C(CNC(=O)C(=O)Nc2ccc3c(c2)OCO3)N2CCN(C)CC2)cc1 (stereo not shown) | -50.9 |
| O=c1cc(CSc2nnc(C3CC3)n2Cc2ccccc2)nc2sccn12 | 11.7 |
| CN(Cc1ccccc1)C(=O)c1cc(S(=O)(=O)N2CCOCC2)cn1C | -7.13 |

| SMILES | hERG current change (%, negative = inhibition) at 10uM [%] |
| --- | --- |
| COC(=O)c1cccc(NC(=O)CSc2nnc(COc3ccc(C#N)cc3)n2-c2ccccc2)c1 | -73.5 |
| C=CCc1cc(OC)ccc1OCCN(C)Cc1ccccc1.O=C(O)C(=O)O | -16.6 |
| COc1ccc(CCC(=O)NCCOc2ccc(C)cc2)cc1 | 2.1 |
| CCOc1cc(/C=C2\SC(=N)N(c3nonc3N)C2=O)ccc1OCC(N)=O | 7.01 |
| CN(Cc1nc(-c2cccs2)no1)CC1COCCO1 (stereo not shown) | 1.17 |
| Cc1cc(C)c(NC(=S)NC(=O)c2c(Cl)c(C)nn2C)c([N+](=O)[O-])c1 | 12.2 |
| COC(=O)c1c(C(=O)OC)c(-c2ccc(C)cc2)n2c1CS(=O)C2 (stereo not shown) | -53.8 |
| CC(C)c1ccc2oc(=O)cc(CN3CCCCC3)c2c1 | -12.8 |
| CCOc1cc(/C=N/Nc2cc(C)nc3ccc(C)cc23)ccc1O | 11.1 |
| CCc1ccc(Nc2nnc(SCC(=O)c3c(N)n(C4CC4)c(=O)[nH]c3=O)s2)cc1 | -17.7 |
| O=C1NC(=O)[C@]2(Cc3ccccc3N3CCN(c4ccccc4)CC32)C(=O)N1c1ccccc1 (stereo partly shown) | -7.93 |
| CCN(CC(=O)NCc1ccc(Cl)cc1)C(=O)/C=C/c1ccccc1 | -46 |
| O=C1CN(C(=O)c2c(F)cccc2F)C(c2ccc(F)cc2)c2cc(Br)ccc2N1 (stereo not shown) | -35.8 |
| O=C1COc2ccc(C(=O)CSc3nnc(NCc4ccccc4)s3)cc2N1 | -9.48 |
| COc1ccc(CCN(C(=O)c2ccc(F)cc2)C2=CC3CCC(C2)N3C)cc1OC.Cl (stereo not shown) | -46.6 |
| O=C(CCc1cn2ccccc2n1)NC1CCCc2c1cnn2-c1ccccc1F (stereo not shown) | 0.178 |
| O=C(Cn1c(=O)oc2cc(S(=O)(=O)N3CCCC3)ccc21)N1CCc2ccccc2C1 | -32.3 |
| CC(NC(=O)c1cc(S(=O)(=O)N2CCOCC2)ccc1F)c1ccc(-n2ccnc2)cc1 (stereo not shown) | -72.2 |
| C=CCn1c(COc2ccc(OC)cc2)nnc1SCn1nnc2ccccc2c1=O | -27.1 |
| N/C(Cc1ccc([N+](=O)[O-])cc1)=N\OC(=O)Cc1ccc(Cl)cc1 | -4.39 |
| CSc1nc(NCCCO)c2c3c(sc2n1)CN(C)CC3 | -47.4 |
| Cn1c(=O)c2c(nc(SCc3cccnc3)n2Cc2ccc(F)cc2)n(C)c1=O | -30.7 |
| Cc1cccc(-c2nc3ccccc3c(=O)n2NC(=O)/C=C/c2ccc([N+](=O)[O-])cc2)c1 | -60.7 |

| SMILES | hERG current change (%, negative = inhibition) at 10uM [%] |
| --- | --- |
| O=C(O)c1ccc(Cl)c(S(=O)(=O)N(Cc2ccccc2)c2ccccc2)c1 | 7.76 |
| CCN1CCN(c2cc(C)nc(-c3ccccc3O)n2)CC1 | -58.9 |
| CCCn1ncc(CN2CCC(n3nccc3NC(=O)CCc3ccccc3)CC2)c1C | -26.2 |
| CCO[C@@H]1OC(C(=O)NCc2nc3ccccc3[nH]2)=C[C@H](c2csc3ccccc23)[C@H]1CCCO | -34.1 |
| CC1(c2ccccc2)NC(=O)N(CC(=O)Nc2cc3c(cc2Br)OCCO3)C1=O (stereo not shown) | -8.6 |
| Cc1cc(N2C(=O)C(O)=C(C(=O)c3cccs3)C2c2cccc(Br)c2)no1 (stereo not shown) | 6.05 |
| CC(C)c1nc2oc3c(NCc4ccccn4)ncnc3c2c2c1COC(C)(C)C2 | 5.62 |
| Cc1nnc(Sc2cc(C(=O)NCCCN(C)Cc3ccccc3)c3ccccc3n2)s1 | -56.2 |
| Clc1ccc(C2CC(c3ccccc3)Nc3ncnn32)cc1 (stereo not shown) | -64.4 |
| O=C(NCCCN1CCOCC1)c1ccc2ccccc2c1 | -2.68 |
| COc1ccc(-c2cc(C(=O)NC3CC3)c3ccccc3n2)cc1 | -64.5 |
| O=C(CCN1C(=O)C2C3CCC(C3)C2C1=O)OCC(=O)c1ccc(Cl)cc1 (stereo not shown) | -53.2 |
| Cc1ccccc1C(=O)Nc1c2c(nc3ccccc13)CCCC2 | -5.54 |
| O=C(O)c1cc2nc(-c3ccccc3)cc(-c3ccccc3)n2n1 | 6.39 |
| Cc1cc(N2CCN(C)CC2)n2nc(-c3ccc(Cl)cc3)nc2n1 | -77.3 |
| CCN(C(=O)COC(=O)c1ccc(C)c(S(=O)(=O)N2CCOCC2)c1)C1CCS(=O)(=O)C1 (stereo not shown) | 1.32 |
| O=[N+]([O-])c1ccc(-c2nnc(-c3ccccc3)c(NCCCO)n2)cc1 | -67.3 |
| CC1CC(C)CN(CCOCCSc2ccc(Cl)cc2)C1.O=C(O)C(=O)O (stereo not shown) | -72.4 |
| CCN(Cc1ccccc1)S(=O)(=O)c1ccc(C(=O)N(CCCN(C)C)c2nc3cc4c(cc3s2)OCCO4)cc1.Cl | -27.5 |
| C=CCn1c(=O)c(C=Nc2cccnc2Cl)c(O)n(CCCC)c1=O | -5.65 |
| Cc1ccc(S(=O)(=O)N(CC(=O)Nc2cccnc2)c2ccccc2C)cc1 | -16.4 |
| COc1ccc(N2CC(C(=O)Nc3ccc([N+](=O)[O-])cc3Br)CC2=O)cc1 (stereo not shown) | -69 |
